From PubChem BioAssay (Tox21)
Several values for one entry are separate records, joined by “and”; a condition that tells them apart may be missing. Equal values may be shown once. Inconclusive results are not listed. Entries that show only a call come without a potency. A structure can be active in one record and inactive in another. Activity calls are given as the source filed them. Unless noted, calls come from the whole dose curve; as a rule, active = well fitted curve in the direction sought with a large enough effect in the repeat runs; inconclusive = weak or mixed curves; inactive = no such curve, though single readings can be large; an effect the other way counts as inactive or inconclusive.

Key:
[1] = qHTS assay to identify small molecule agonists of the RXR signaling pathway - cell viability counter screen (AID 1159529); note: nearly all actives have a fitted effect of over 50% in size; note: potency is the fitted concentration of half-maximal effect
Outline: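 RXR-alpha-UAS-bla HEK 293T cells in medium with 2% charcoal-stripped FBS were pre-incubated 5 hr, then compound-treated 16 hr at 37 C. Viability was read by CellTiter-Glo luminescence in the same wells as the beta-lactamase assay, with tetraoctyl ammonium bromide as positive control.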

[2] = qHTS assay to identify small molecule antagonists of the retinoid acid receptor (RAR) signaling pathway - cell viability counter screen (AID 1159551); note: nearly all actives have a fitted effect of over 35% in size; note: potency is the fitted concentration of half-maximal effect
Outline: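 Cytotoxicity counter screen: ATP content quantified by CellTiter-Glo luminescence in C3RL4 cells treated 6 hr at 37 C with compound and retinol (1 uM final). Cells plated at 1,000/well and cultured overnight before dosing.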

[3] = qHTS assay to identify small molecule antagonists of the estrogen related receptor (ERR) signaling pathway from Tox21 library - cell viability counter screen (AID 1224834); note: nearly all actives have a fitted effect of over 30% in size; note: potency is the fitted concentration of half-maximal effect
Outline: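 CellTiter-Fluor fluorescence, read after 30 min at 37 C, measures viability of ERR cells. Cells plated at 2,000/well and incubated 6 h before pin-tool compound addition, then exposed 17.5 hours at 37 C.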

[4] = target: Luciferin 4-monooxygenase (Photinus pyralis) (UniProt P08659); experiment: qHTS assay to identify small molecule inhibitors of firefly luciferase (AID 1224835); note: nearly all actives have a fitted effect of over 25% in size; note: potency is the fitted concentration of half-maximal effect
Outline: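 Inhibition of purified Photinus luciferase is measured by luminescence. Substrate levels (D-luciferin, ATP) sit at their KM values. Each compound is tested in a concentration series.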

[5] = target: Nuclear receptor subfamily 1 group I member 3 (Homo sapiens) (UniProt Q14994); experiment: qHTS assay to identify small molecule antagonists of the constitutive androstane receptor (CAR) signaling pathway (AID 1224838);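 note: HepG2 cells stably expressing hCAR with CYP2B6 luciferase reporter stimulated by CITCO; nearly all actives have a fitted effect of over 40% in size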
Outline: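 Antagonism measured as luciferase signal (ONE-Glo, 30 min, room temperature) in CAR-stimulated cells: HepG2-CYP2B6-hCAR double-stable line exposed 24 hr at 37 C to compound in a 15-point series plus 50 nM CITCO.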

[6] = target: Nuclear receptor subfamily 1 group I member 3 (Homo sapiens) (UniProt Q14994); experiment: qHTS assay to identify small molecule agonists of the constitutive androstane receptor (CAR) signaling pathway (AID 1224839);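 note: HepG2 cells stably carrying human CAR and a CYP2B6 luciferase reporter; series mostly up to about 92 µM; nearly all actives have a fitted effect of over 15% in size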
Outline: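 HepG2 cells stably co-transfected with hCAR and a CYP2B6-2.2kb luciferase reporter; compounds at 15 concentrations with 0.75 uM PK11195 present. After 24 hr at 37 C, luciferase read by ONE-Glo luminescence.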

[7] = qHTS assay to identify small molecule antagonists of the estrogen related receptor signaling pathway with the pleiotropic PPARgamma coactivator (PGC) from Tox21 10K library - cell viability counter screen (AID 1224840; active = well fitted cell-killing curve with a large enough effect in the repeat runs, not every such curve was filed as active; note: nearly all actives have a fitted effect of over 40% in size; note: potency is the fitted concentration of half-maximal effect)
Outline: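 Counter-screen for cytotoxicity: after 17.5 h compound exposure at 37 C, CellTiter-Fluor reagent added to PGC/ERR cells for 30 min and fluorescence read. Cells were seeded at 2,000 per well 6 h before dosing.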

[8] = qHTS assay to identify small molecule antagonists of the estrogen related receptor signaling pathway with the pleiotropic PPARgamma coactivator (PGC) from Tox21 10K library (AID 1224841; call rule not given here; note: actives are mostly falling curves and most rising ones were filed inactive; nearly all actives have a fitted effect of over 50% in size; note: potency is the fitted concentration of half-maximal effect)
Outline: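 Luminescence (One-Glo, 30 min at room temperature) after 18 h compound treatment at 37 C of PGC/ERR reporter cells plated at 2,000 cells/well and settled 6 h beforehand.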

[9] = qHTS assay to identify small molecule agonists of the estrogen related receptor signaling pathway with the pleiotropic PPARgamma coactivator (PGC) from Tox21 10K library (AID 1224842); note: nearly all actives have a fitted effect of over 15% in size
Outline: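 Luminescence from One-Glo (30 min, room temperature) measured after PGC/ERR cells had 18 h at 37 C with pinned compound (23 nL in DMSO). Cells had been seeded at 2,000 per well and pre-incubated 6 h.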

[10] = target: Thyrotropin receptor (Homo sapiens) (UniProt P16473); experiment: qHTS assay to identify small molecule agonists of the thyroid stimulating hormone receptor (TSHR) signaling pathway (AID 1224843; calls by dose curve; note: nearly all actives have a fitted effect of over 45% in size; note: potency is the fitted concentration of half-maximal effect)
Outline: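 A cell-based cAMP HTRF format was run in TSHR-transfected HEK293 cells, 800 per well. Treatment: 30 min, room temperature. Detection: 1 h with labelled cAMP and anti-cAMP cryptate. Concentration-response over 15 points, three replicates.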

[11] = qHTS assay to identify small molecule agonists of the constitutive androstane receptor (CAR) signaling pathway - cell viability counter screen (AID 1224836); note: series mostly up to about 92 µM; nearly all actives have a fitted effect of over 45% in size
Outline: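 HepG2 cells stably carrying hCAR and a CYP2B6-2.2kb reporter; 15-concentration compounds plus PK11195 (final 0.75 uM), 23 hr at 37 C/5% CO2. Viability read by CellTiter-Fluor fluorescence.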

[12] = qHTS assay to identify small molecule antagonists of the constitutive androstane receptor (CAR) signaling pathway - cell viability counter screen (AID 1224837); note: series mostly up to about 92 µM; nearly all actives have a fitted effect of over 45% in size
Outline: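 Cytotoxicity counter-screen: CellTiter-Fluor fluorescence after 23 h compound exposure (15-point qHTS) in double-stable HepG2-CYP2B6-hCAR cells, with 50 nM CITCO added.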

Luciferin 4-monooxygenase (Photinus pyralis), sequence (P08659 whole entry, looked up): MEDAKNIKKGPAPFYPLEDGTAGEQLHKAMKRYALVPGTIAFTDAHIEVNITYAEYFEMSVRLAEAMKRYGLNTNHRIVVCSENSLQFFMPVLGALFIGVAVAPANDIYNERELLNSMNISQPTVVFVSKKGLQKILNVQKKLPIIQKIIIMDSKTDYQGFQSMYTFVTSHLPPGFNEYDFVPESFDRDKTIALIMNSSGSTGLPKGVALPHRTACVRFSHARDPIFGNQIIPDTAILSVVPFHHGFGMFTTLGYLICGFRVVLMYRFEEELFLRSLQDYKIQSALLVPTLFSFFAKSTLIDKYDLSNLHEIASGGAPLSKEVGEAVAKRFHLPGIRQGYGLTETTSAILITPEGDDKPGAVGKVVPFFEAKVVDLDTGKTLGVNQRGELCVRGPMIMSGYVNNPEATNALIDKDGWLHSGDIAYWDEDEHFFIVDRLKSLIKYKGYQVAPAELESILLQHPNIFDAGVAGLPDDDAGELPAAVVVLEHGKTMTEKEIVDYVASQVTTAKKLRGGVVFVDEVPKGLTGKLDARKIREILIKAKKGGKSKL
Thyrotropin receptor (Homo sapiens), sequence (P16473 whole entry, looked up): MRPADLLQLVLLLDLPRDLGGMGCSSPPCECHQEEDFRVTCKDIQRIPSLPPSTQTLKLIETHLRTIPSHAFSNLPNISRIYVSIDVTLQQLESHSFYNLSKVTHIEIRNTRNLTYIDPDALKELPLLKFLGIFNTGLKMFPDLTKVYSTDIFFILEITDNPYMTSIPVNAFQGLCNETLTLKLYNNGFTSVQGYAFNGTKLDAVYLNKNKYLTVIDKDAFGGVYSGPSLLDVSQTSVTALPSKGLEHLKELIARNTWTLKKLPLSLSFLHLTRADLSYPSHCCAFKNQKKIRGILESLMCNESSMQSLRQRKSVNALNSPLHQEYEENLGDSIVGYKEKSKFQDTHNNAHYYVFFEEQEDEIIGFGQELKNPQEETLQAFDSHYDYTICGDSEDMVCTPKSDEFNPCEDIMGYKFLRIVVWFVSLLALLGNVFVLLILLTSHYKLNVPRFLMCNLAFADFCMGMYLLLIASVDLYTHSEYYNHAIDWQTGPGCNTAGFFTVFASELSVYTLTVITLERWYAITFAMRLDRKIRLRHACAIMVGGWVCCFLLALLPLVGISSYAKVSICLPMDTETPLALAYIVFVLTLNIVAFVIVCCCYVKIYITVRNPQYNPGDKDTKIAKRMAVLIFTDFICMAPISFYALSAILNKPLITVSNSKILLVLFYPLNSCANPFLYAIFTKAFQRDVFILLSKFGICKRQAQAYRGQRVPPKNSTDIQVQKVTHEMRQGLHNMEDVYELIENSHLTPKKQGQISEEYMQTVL
Nuclear receptor subfamily 1 group I member 3 (Homo sapiens), sequence (Q14994 whole entry, looked up): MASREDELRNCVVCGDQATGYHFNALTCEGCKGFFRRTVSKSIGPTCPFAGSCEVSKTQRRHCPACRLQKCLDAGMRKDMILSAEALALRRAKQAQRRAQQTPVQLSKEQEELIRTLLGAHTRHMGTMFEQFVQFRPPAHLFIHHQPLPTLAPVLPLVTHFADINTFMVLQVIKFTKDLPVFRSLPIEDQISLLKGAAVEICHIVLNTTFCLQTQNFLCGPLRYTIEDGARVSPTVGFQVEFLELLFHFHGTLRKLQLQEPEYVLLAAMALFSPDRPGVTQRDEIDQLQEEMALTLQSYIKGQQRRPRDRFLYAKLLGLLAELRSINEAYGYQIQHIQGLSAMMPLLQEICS

CCCCCCCCCCCCCC[N+](C)(C)Cc1ccccc1
Potency [1]: 7.03 µM (active) and 5.35 µM (active) and 2.51 mM (active) | Potency [2]: 69.6 µM (active) and 29.8 µM (active) and inactive | Potency [3]: 62.1 µM (active) and 23.7 µM (active) and 22.4 mM (active) | Potency [4]: inactive | Potency [5]: inactive | Potency [6]: inactive | Potency [7]: 62.1 µM (active) and inactive | Potency [8]: 31.1 µM (active) and 11.9 µM (active) and 15.8 mM (active) | Potency [9]: inactive | Potency [10]: 43.9 µM (active)

CN(C)C(=O)COC(=O)Cc1ccc(OC(=O)c2ccc(N=C(N)N)cc2)cc1
Potency [1]: inactive | Potency [2]: inactive | Potency [3]: inactive | Potency [4]: inactive | Potency [11]: inactive | Potency [12]: inactive | Potency [7]: inactive | Potency [8]: inactive | Potency [9]: inactive | Potency [10]: inactive

[Cu+]
Potency [1]: inactive | Potency [2]: inactive | Potency [3]: inactive | Potency [4]: 35.6 µM (active) | Potency [11]: inactive | Potency [12]: inactive | Potency [7]: inactive | Potency [10]: inactive

CCCCCCCCCCCCCCCC[N+](C)(C)CC
Potency [1]: 8.74 µM (active) and 10.7 µM (active) | Potency [2]: 61.3 µM (active) | Potency [3]: 30.7 µM (active) and 23.7 µM (active) | Potency [4]: inactive | Potency [7]: 30.7 µM (active) and inactive | Potency [9]: inactive | Potency [10]: inactive

C[Si](Cl)(c1ccccc1)c1ccccc1
Potency [1]: inactive | Potency [2]: inactive | Potency [3]: inactive | Potency [4]: inactive | Potency [11]: inactive | Potency [12]: inactive | Potency [5]: inactive | Potency [7]: inactive | Potency [8]: inactive | Potency [9]: inactive | Potency [10]: inactive
